In PubChem BioAssay (NCATS):
Results filed as inconclusive are left out. Calls of active or inactive are those of the source. Unless noted, calls follow the shape of the dose curve; as a rule, active = well fitted curve in the direction sought with a large enough effect; inconclusive = small, poorly fitted or top-dose-only effect, or another doubt; inactive = no such curve, though single readings can be large; an effect the other way counts as inactive or inconclusive.

Assays:
[1] = Cell Viability - BJ (AID 421; calls by dose curve;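 also: potency is read from the fitted curve at half-maximal effect; cells exposed to compound for 40 hours at 37 °C before readout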); conditions: BJ fibroblast viability, qHTS
Procedure, shortened: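 Cytotoxicity in human BJ foreskin fibroblasts is scored as loss of cellular ATP after a 40-hour exposure, measured by luciferase luminescence. Controls are DMSO and 100 uM tamoxifen.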

[2] = Cell Viability - Hek293 (AID 427;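 active = compounds whose dose-response curve shows a full or clear partial loss of cell viability, called from curve shape rather than a numeric limit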;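 also: potency is read from the fitted curve at half-maximal effect; cells exposed to compound for 40 hours at 37 °C before reading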); conditions: qHTS
Procedure, shortened: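 qHTS, human embryonic kidney (adenovirus-transformed) cells; 40 hr cpd, 37 °C; CellTiter-Glo ATP luminescence. Norm: DMSO = 0, 100 uM tamoxifen = 100% inhibition. Hill-fit AC50.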

[3] = MultiTox-Fluor Cytotoxicity Assay - LYMP1-002 - Dead Cells (AID 960); conditions: LYMP1-002 lymphoblastoid cells, dead-cell protease fluorescence; series mostly up to 46.1 µM; also: nearly all actives have a fitted effect of over 60% in size; also: potency is read from the fitted curve at half-maximal effect
Procedure, shortened: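 Readout: fluorescence at 485/520 from cell-impermeant bis-AAF-R110 cleaved by proteases leaking from damaged cells. LYMP1-002 lymphoblastoid line, 16 hr compound treatment at 37 C, concentration-response in qHTS format; Hill-equation AC50 values.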

[4] = MultiTox-Fluor Cytotoxicity Assay - LYMP1-003 - Dead Cells (AID 961); conditions: LYMP1-003 lymphoblastoid cells, dead-cell protease fluorescence; series mostly up to 92.2 µM;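 also: cells exposed to compound for 16 h at 37 °C; nearly all actives have a fitted effect of over 70% in size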; also: potency is read from the fitted curve at half-maximal effect
Procedure, shortened: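 LYMP1-003 lymphoblastoid, 2500 cells/well, 5 hr settle then 16 hr cpd at 37 C; MultiTox-Fluor reagent 60 min RT; Ex/Em 485/520 dead-cell signal; norm. DMSO = 0%, 15 uM tetraoctylammonium bromide = 100%; Hill AC50.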

[5] = MultiTox-Fluor Cytotoxicity Assay - LYMP1-003 - Live Cells (AID 962); conditions: LYMP1-003 lymphoblastoid cells, MultiTox-Fluor live-cell protease fluorescence; series mostly up to 92.2 µM;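 also: cells exposed to compound for 16 hours at 37 °C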; also: potency is read from the fitted curve at half-maximal effect
Procedure, shortened: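 Readout: live-cell fluorescence (Ex/Em=405/510) from GF-AFC cleavage after 60 min MultiTox-Fluor reagent at room temperature. Lymphoblastoid LYMP1-003 cells, 16 hr compound treatment, 37 C. Concentration-response fitted to standard Hill equation for AC50.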

[6] = Cell Viability - LYMP2-003 (AID 965); conditions: LYMP2-003 lymphoblastoid cell viability; series mostly up to 92.2 µM;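 also: cells exposed to compounds for 24 h before reading; nearly all actives have a fitted effect of over 50% in size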; also: potency is read from the fitted curve at half-maximal effect
Procedure, shortened: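 Seed 2500 lymphoblastoid cells/well; incubate 5 hr, 37 C; add compounds; incubate 24 hr, 37 C; add CellTiter-Glo, 30 min RT; read luminescence. AC50 from Hill fit.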

[7] = Cell Viability - LYMP2-005 (AID 967); conditions: LYMP2-005 lymphoblastoid cell viability; series mostly up to 92.2 µM; also: potency is read from the fitted curve at half-maximal effect
Procedure, shortened: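 Acute cytotoxicity is scored as a concentration-dependent drop in intracellular ATP in human lymphoblastoid LYMP2-005 cells after 24 h compound treatment. ATP is quantified by luciferase luminescence, and AC50 is derived by Hill-equation modelling.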

[8] = Cell Viability - LYMP2-023 (AID 975); conditions: LYMP2-023 lymphoblastoid cell viability; series mostly up to 92.2 µM; also: nearly all actives have a fitted effect of over 55% in size; also: potency is read from the fitted curve at half-maximal effect
Procedure, shortened: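 CellTiter-Glo luminescence after 30 min at room temperature; decrease in intracellular ATP reflects toxicity. Cells: human lymphoblastoid line, 2500/well, 24 hr compound exposure at 37 C. AC50 fitted to standard Hill equation from concentration-response.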

[9] = Cell Viability - LYMP2-025 (AID 976); conditions: LYMP2-025 lymphoblastoid cell viability; series mostly up to 92.2 µM; also: potency is read from the fitted curve at half-maximal effect
Procedure, shortened: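 CellTiter-Glo luminescence (cellular ATP) after 24 h compound exposure at 37 C; LYMP2-025 human lymphoblastoid cells, 2500/well, complete medium. Tetraoctylammonium bromide positive control. AC50 by Hill equation fit of qHTS concentration-response.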

[10] = Cell Viability - LYMP2-002 (AID 977); conditions: LYMP2-002 lymphoblastoid cell viability, qHTS; series mostly up to 92.2 µM; also: potency is read from the fitted curve at half-maximal effect
Procedure, shortened: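 Human lymphoblastoid cells (2500/well) in complete medium were preincubated 5 hr at 37 C, then exposed to compounds for 24 hr at 37 C. Intracellular ATP was read by CellTiter-Glo luminescence; AC50 came from Hill-equation concentration-response fits.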

[11] = Cell Viability - LYMP2-012 (AID 982); conditions: LYMP2-012 lymphoblastoid cell viability qHTS; series mostly up to 92.2 µM;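 also: cellular ATP by luciferase luminescence where a drop means cytotoxicity; cells exposed to compound for one day before reading; nearly all actives have a fitted effect of over 55% in size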; also: potency is read from the fitted curve at half-maximal effect
[12] = Cell Viability - LYMP2-016 (AID 984); conditions: LYMP2-016 lymphoblastoid cell viability, qHTS; series mostly up to 92.2 µM; also: nearly all actives have a fitted effect of over 55% in size; also: potency is read from the fitted curve at half-maximal effect
Procedure, shortened: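 Cells were seeded at 2500 per well and rested 5 hr before a 24 hr compound exposure at 37 C. Viability was then gauged as cellular ATP by luciferase luminescence, with AC50 values fitted to the Hill equation.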

[13] = Cell Viability - LYMP2-018 (AID 985); conditions: LYMP2-018 lymphoblastoid cells, viability (qHTS); series mostly up to 92.2 µM; also: nearly all actives have a fitted effect of over 50% in size; also: potency is read from the fitted curve at half-maximal effect
Procedure, shortened: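 2500 cells/well; 5 hr 37 C; cmpd 24 hr 37 C, complete medium; CellTiter-Glo 30 min RT; luminescence. Tetraoctylammonium bromide positive control. AC50 via Hill fit.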

[14] = Cell Viability - LYMP2-020 (AID 986); conditions: series mostly up to 92.2 µM; also: nearly all actives have a fitted effect of over 55% in size; also: potency is read from the fitted curve at half-maximal effect
Procedure, shortened: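 qHTS, 2500 cells/well; 5 hr then 24 hr compound exposure, 37 C; CellTiter-Glo luminescence after 30 min RT; ATP decrease taken as cytotoxicity; AC50 via Hill equation; tetraoctylammonium bromide positive control.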

[15] = Cell Viability - LYMP2-022 (AID 987); conditions: LYMP2-022 lymphoblastoid cell viability; series mostly up to 92.2 µM; also: nearly all actives have a fitted effect of over 55% in size; also: potency is read from the fitted curve at half-maximal effect
Procedure, shortened: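 Luminescent ATP read-out (CellTiter-Glo, 30 min, RT) after 24 hr, 37 C compound exposure of 2500 human lymphoblastoid cells/well in complete medium. Cytotoxicity taken as concentration-dependent ATP loss; AC50 from standard Hill equation.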

[16] = Cell Viability - LYMP2-024 (AID 988); conditions: LYMP2-024 lymphoblastoid cell viability; series mostly up to 92.2 µM; also: nearly all actives have a fitted effect of over 60% in size; also: potency is read from the fitted curve at half-maximal effect
Procedure, shortened: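 ATP-based luminescence (CellTiter-Glo, 30 min RT) after 24 h compound exposure at 37 C of 2500 lymphoblastoid cells/well; decrease in ATP taken as cytotoxicity. qHTS concentration-response fitted to standard Hill equation for AC50.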

[17] = Cell Viability - LYMP2-026 (AID 989); conditions: LYMP2-026 lymphoblastoid cell viability, qHTS; series mostly up to 92.2 µM; also: nearly all actives have a fitted effect of over 50% in size; also: potency is read from the fitted curve at half-maximal effect
Procedure, shortened: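 qHTS cytotoxicity: 2500 cells/well, 5 hr 37 C, compound 24 hr 37 C, CellTiter-Glo 30 min RT, luminescence. Tetraoctylammonium bromide positive control. AC50 via standard Hill fit.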

[18] = Cell Viability - LYMP1-002 - Assay at 24 hr (AID 993); conditions: LYMP1-002 lymphoblastoid cells viability; series mostly up to 92.2 µM; also: potency is read from the fitted curve at half-maximal effect
Procedure, shortened: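 CellTiter-Glo luminescence (intracellular ATP) after 24 h compound exposure, 37 C, in LYMP1-002 human lymphoblastoid cells; decreased ATP taken as cytotoxicity. AC50 from standard Hill fit of concentration-response curves.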

[19] = Cell Viability - LYMP1-002 - Assay at 40 hr (AID 994); conditions: LYMP1-002 lymphoblastoid cell viability; series mostly up to 92.2 µM; also: nearly all actives have a fitted effect of over 60% in size; also: potency is read from the fitted curve at half-maximal effect
Procedure, shortened: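 qHTS cytotoxicity; 2500 cells/well, 5 hr 37 C settle, compound 40 hr 37 C. CellTiter-Glo, 30 min RT, luminescence (ATP). Concentration-response, Hill fit → AC50. Pos. ctrl tetraoctylammonium bromide.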

[20] = qHTS Assay for Identification of Small Molecule Inducers of Hypoxia Response (AID 2120; active = well fitted curve in the direction sought with a large enough effect in the signal ratio, with a control signal flat, not every such curve was filed as active; the % refers to the signal ratio); conditions: hypoxia response reporter cells, beta-lactamase ratio readout; series mostly up to 104 µM
Procedure, shortened: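 Read-out: CCF4 FRET emission ratio 460nm/530nm (excitation 405nm), converted to %Activity, with AC50 fitted across a compound titration. ME-180 cells carried an HRE-driven beta-lactamase reporter; compound exposure 17 h, 37 degrees C.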

Measured: Potency

COC(=O)NC(=S)Nc1ccccc1NC(=S)NC(=O)OC
inactive: [1] > 92 µM | [2] > 92 µM | [3] | [4] | [5] | [6] | [7] | [8] | [9] | [10] | [11] | [12] | [13] | [14] | [15] | [16] | [17] | [18] | [19] | [20]

COP(=S)(OC)Oc1ccc([N+](=O)[O-])cc1
inactive: [1] > 92 µM | [2] > 92 µM | [3] | [4] | [5] | [6] | [7] | [8] | [9] | [10] | [11] | [12] | [13] | [14] | [15] | [16] | [17] | [18] | [19] | [20]

ClC1=C(Cl)C2(Cl)C3C4CC(C5OC45)C3C1(Cl)C2(Cl)Cl (configuration not stated)
active: [3] 20 µM | [4] 10 µM | [5] 12.6 µM | [6] 25.1 µM | [7] 20 µM | [8] 39.8 µM | [9] 50.1 µM | [10] 31.6 µM | [11] 39.8 µM | [12] 50.1 µM | [13] 39.8 µM | [14] 31.6 µM | [15] 39.8 µM | [16] 39.8 µM | [17] 39.8 µM | [18] 12.6 µM | [19] 12.6 µM
inactive: [1] > 92 µM | [2] > 92 µM | [20]

c1ccc(N=Nc2ccccc2)cc1
inactive: [1] > 92 µM | [2] > 92 µM | [3] | [4] | [5] | [6] | [7] | [8] | [9] | [10] | [11] | [12] | [13] | [14] | [15] | [16] | [17] | [18] | [19] | [20]

CCCCCCCCCc1ccc(O)cc1
active: [3] 25.1 µM | [4] 39.8 µM
inactive: [5] | [6] | [7] | [8] | [9] | [10] | [11] | [12] | [13] | [14] | [15] | [16] | [17] | [18] | [19]
